# Screens as filed in PubChem.
# TRHR ag: activates the human TRH receptor. P34981. TRHR cells, calcium flux fluo-8, FDSS agonist mode. activation, % at 2 µM. 360,000 compounds, 0.18% hits. AID 493084; note: 0% is about no effect
#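 Steps: seed TRHR cells overnight; add fluo-8 no-wash Ca dye, RT 30 min–1.5 h; record 10 s baseline; pin-transfer compounds; monitor fluorescence 1 cycle/s for the agonist window. Calcium increases flag candidate agonists.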
# TRHR enhancer: allosteric enhancers of human TRH receptor | enhancement, % at 2 µM | 360,000 compounds, 0.66% hits | TRHR cells, fluo-8 calcium fluorescence, EC20 TRH enhancement; in the data active = enhancement above about 30%; note: 0% is about no effect
#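 Enhancer read-out: after compound pinning and an initial kinetic agonist-mode read, an EC20 of TRH (10 nM final) was injected and fluo-8 calcium signal (Ex 480/Em 530) followed at 1 s/cycle for 100 cycles in TRHR-expressing cells.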
# D1 agonist: agonists of human D1 dopamine receptor; activation, % at 2 µM; AID 504660; HEK293 T-REx D1 cells, calcium flux, agonist mode; 360,000 compounds, 1% hits; P21728; note: 0% is about no effect
# Target sequence (P21728 whole entry, looked up): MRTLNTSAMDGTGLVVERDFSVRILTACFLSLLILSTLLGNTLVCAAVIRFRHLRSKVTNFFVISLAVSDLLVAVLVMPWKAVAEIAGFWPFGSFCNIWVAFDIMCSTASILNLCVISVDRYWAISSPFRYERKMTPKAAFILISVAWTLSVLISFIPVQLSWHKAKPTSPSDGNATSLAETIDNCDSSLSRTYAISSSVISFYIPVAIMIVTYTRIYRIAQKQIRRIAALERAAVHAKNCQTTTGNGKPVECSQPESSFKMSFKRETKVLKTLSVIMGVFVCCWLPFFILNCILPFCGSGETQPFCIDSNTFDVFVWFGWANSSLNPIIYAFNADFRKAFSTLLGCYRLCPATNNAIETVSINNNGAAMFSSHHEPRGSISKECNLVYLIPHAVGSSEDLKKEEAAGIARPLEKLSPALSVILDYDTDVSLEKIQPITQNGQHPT
#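 Tetracycline-induced HEK293 TREx D1 cells, force-coupled to calcium signalling, were dye-loaded with a no-wash calcium kit. Compound was pin-added after a 10 s baseline. Fluorescence was read kinetically at 1 cycle/s for 180 s, with calcium rises flagged as agonism.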
# D1 potentiator: potentiators of human D1 dopamine receptor; P21728; potentiation, % at 10 µM; HEK293 TREx D1 cells, calcium flux, dopamine EC20 potentiation; 360,000 compounds, 0.036% hits; AID 504651; in the data active = potentiation above about 30%; note: 0% is about no effect
# D1 antagonist: blocks dopamine activation of the human D1 receptor; AID 504652; P21728; activity change, negative = inhibition, % at 10 µM; 360,000 compounds, 3.2% hits; HEK293 TREx D1 cells, calcium flux, dopamine EC80; stronger effect = lower value; in the data active = activity change below about -30%; note: % is set by controls: 0 for no effect and ±100 for the full control effect
#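 Kinetic fluorescence of a calcium dye serves as the read-out. D1-expressing Hek293 Trex cells, induced overnight at 30 C, are exposed to compound for 180 s before an EC80 dopamine addition, then read 180 s further.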
# * = called active by the depositor; ! = not active in a repeat. Shown are actives, neighbours in structure and some others; about 4.6% of the full set was active somewhere. Cut-off read from the data, not from the text of the source, unless noted: active = activation above about 30%; inactive = the rest.
SMILES,TRHR ag,TRHR enhancer,D1 agonist,D1 potentiator,D1 antagonist
O=C(COc1ccc(/C=N/NC(=O)c2ccncc2)cc1)Nc1cccc([N+](=O)[O-])c1,0,0,0,-9,-32*
CCc1ccc(S(=O)(=O)NCc2ccc(N3CCN(C)CC3)cc2)cc1,0,1,5,-2,1
Fc1ccc(-c2nc3cnccn3c2NC2CCCC2)cc1,0,-3,1,-2,-36*
CCOc1ccc(NC(=O)CSc2oc(-c3ccc(C)cc3)nc2S(=O)(=O)c2ccc(C)cc2)cc1,0,8,44*,0,15
O=C(NCCc1csc(-c2ccc(C(F)(F)F)cc2)n1)c1ccc(F)c(F)c1,0,-4,3,-6,-9
Cc1cc(OCC(=O)Nc2ccc(S(=O)(=O)N3CCN(C)CC3)cc2)ccc1Cl,0,-1,1,0,34
CCOc1cc(CNCCN2CCOCC2)ccc1OCc1ccccc1Cl,-4,7,37*,-5,-22
Nc1cccc(/C=C/c2ccncc2)c1,0,3,1,0,-41*
Cc1ccccc1-n1nc(CO)c(C(=O)NCC(c2ccccc2)c2ccccc2)n1,0,1,7,-2,-6
NCC(O)(c1ccc(Cl)cc1)c1ccc(Cl)cc1,18,24,51*,-9,-4
CNc1ncnc2ccc(-c3c(C)noc3C)cc12,0,1,6,7,20
C/C=C/c1ccc(OC(C)=O)c(OC)c1,-1,2,-4,-1,9
CCCCc1ccc(C(=O)Nc2ccc3nc(N4CCN(CC)CC4)cc(C)c3c2)cc1,0,-1,5,-1,-59*
CNC(=O)/C(C#N)=C\c1ccc(CNS(=O)(=O)c2ccc(Cl)cc2)o1,0,-3,1,-4,-69*
CCOc1ccc(CNC(=O)C2CCCN(S(=O)(=O)c3ccc4c(c3)CCCC(=O)N4)C2)cc1 (configuration not stated),-1,1,3,-7,-24
Cc1ccc(NC(=O)C(=O)NCc2ccc(/C=C(/C#N)C(=O)NCc3cccnc3)o2)cc1,-1,9,13,-11,-29
COc1cc2c(cc1OC)CN(CC(=O)NC(=O)NCc1ccccc1)CC2,0,-1,3,4,-16
CC1CCN(C2CCN(C(=O)c3ccccc3F)CC2)CC1,1,-1,0,-2,-82*
Cc1ccc(C(=O)C[n+]2cccc(C(N)=O)c2)cc1,0,-2,2,-11,13
COC(=O)c1c(-c2ccc(Cl)cc2)noc1N1CCN(c2ccccc2OC)CC1,1,1,1,0,-31*
S=C(NCCc1ccccc1)Nc1nccs1,2,-3,4,-6,-19
CCn1c(C(=O)N2CCC(C(=O)N3CCN(c4cc(C)ccc4C)CC3)CC2)cc2sccc21,0,4,-1,-3,-36*
C/C=C(\C)C(=O)Nc1cccc(C2=NOC3(C2)C[C@H](C(N)=O)N(C(=O)CC#N)C3)c1 (some centres not stated),0,24,2,-5,-48*
CCc1ccc(NCc2cc3cc4c(cc3n(CC(=O)Nc3ccc(C)cc3)c2=O)OCO4)cc1,-1,-6,49*,-2,2
COc1ccccc1C(=O)NCC(=O)OCCCOC(=O)CNC(=O)c1ccccc1OC,0,-5,0,-2,-3
CN(CC(=O)NCc1ccc(F)cc1)S(=O)(=O)c1ccc2[nH]c3c(c2c1)CCCC3,-1,-2,1,-1,-10
CCCCNC(=S)Nc1ccc(Oc2ccccc2)cc1,0,-1,22,-7,-11
Cc1ccc(C)n1-c1c(C(=O)NCCCN2CCN(c3ccc(F)cc3)CC2)sc2ncccc12,-1,2,1,-5,-56*
Nc1nonc1N/N=C/c1c(O)ccc2ccccc12,1,4,31*,-9,-22
CC1CCN(C(=O)CCc2nc3cc(S(=O)(=O)N(C)C)ccc3n2C)CC1,0,-1,0,11,-32*
